Compound activity deposited in PubChem BioAssay by National Center for Advancing Translational Sciences (NCATS).
Pf growth 48h: Primary qHTS for delayed death inhibitors of the malarial parasite plastid, 48 hour incubation; 310,000 tested, 5.9% active; Potency, µM (highest dose often 28.7 µM), inactives show top-dose activity change, negative = inhibition, usual class: inhibitors; AID 504832, 2011; P. falciparum luciferase growth in erythrocytes, 48 h; also: potency is read from the fitted curve at half-maximal effect
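Luciferase-expressing parasites in RBCs, 2% Hct / 0.1% parasitemia final; RPMI 1640 + 0.5% Albumax; 37 C, 5% CO2, one generation; luminescence read-out, lower signal = inhibition.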
FBPA Giardia inh: qHTS Assay for Inhibitors of Fructose-1,6-bisphosphate Aldolase from Giardia Lamblia | A8B2U2 | purified Giardia FBPA | Potency, µM (doses to about 59.6 µM), without a hit: at the top dose activity, negative = inhibition, hits mostly inhibitors | 290,000 tested, 0.71% active | AID 2451, 2010; also: potency is read from the fitted curve at half-maximal effect; nearly all actives have a fitted effect of over 55% in size
Target sequence (A8B2U2 whole entry, looked up): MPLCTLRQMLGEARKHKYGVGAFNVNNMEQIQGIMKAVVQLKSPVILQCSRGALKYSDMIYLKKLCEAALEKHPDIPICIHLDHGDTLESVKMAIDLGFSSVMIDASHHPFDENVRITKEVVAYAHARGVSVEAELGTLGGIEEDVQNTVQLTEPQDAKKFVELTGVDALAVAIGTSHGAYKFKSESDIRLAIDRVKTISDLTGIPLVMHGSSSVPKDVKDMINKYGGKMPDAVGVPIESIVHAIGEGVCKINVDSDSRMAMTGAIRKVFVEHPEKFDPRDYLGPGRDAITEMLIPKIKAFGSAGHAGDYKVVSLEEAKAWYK
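Giardia FBPA (40 nM reagent) was preincubated 10 min at RT with compound (up to 57.5 uM final), then substrate plus GAPDH/TPI/NAD/arsenate coupling system with diaphorase/resazurin was added; resorufin fluorescence (525/598 nm) was read after 20 min.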
HCMV antiviral: qHTS Assay for inhibitors of the human cytomegalovirus (HCMV). HFF cells, HCMV-luciferase reporter, 72 h; hits give low values. activity change, negative = inhibition, % at 57.5 µM. 410,000 tested, 4.5% active; in the data active = activity change below about -60%; inconclusive = no clear call, values can overlap the other calls; inactive = above about -39%
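Luciferase read-out from HCMV-luciferase-infected HFFs (MOI 1 PFU/cell) 72 h post infection at 37C; compounds added after 16 h cell attachment; activity normalized between buffer-only basal and Salinomycin (10uM) inhibitor controls.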
Pf growth 96h: Primary qHTS for delayed death inhibitors of the malarial parasite plastid, 96 hour incubation; AID 504834, 2011; P. falciparum luciferase reporter growth, 96 h; Potency, µM (highest dose often 28.7 µM), without a hit: top-dose activity change, negative = inhibition, usual class: inhibitors; 320,000 tested, 6.9% active; also: potency is read from the fitted curve at half-maximal effect
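P. falciparum expressing integrated firefly luciferase, in erythrocytes at 2% hematocrit, 0.05% parasitemia, incubated with compounds 96 h at 37 C, 5% CO2. Growth inhibition read as loss of luminescence; two-generation exposure targets delayed-death apicoplast inhibitors.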
Sm TGR inh: qHTS Assay for the Inhibitors of Schistosoma Mansoni Peroxiredoxins | purified TGR, DTNB reduction, TNB absorbance 405 nm | Potency, µM (highest dose often 114 µM), without a hit: at the highest dose activity change, negative = inhibition, most hits filed as inhibitors | Schistosoma mansoni thioredoxin glutathione reductase (TGR), Q962Y6 | 360,000 tested, 3% active; also: potency is read from the fitted curve at half-maximal effect; nearly all actives have a fitted effect of over 60% in size
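TGR 20 nM + NADPH 100 uM (dispensed conc.), cpd preinc 15 min RT; start with NADPH (500 uM addition) then DTNB (15 mM addition). Kinetic TNB absorbance, 405 nm filter. Four-parameter Hill fit across titration.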
Numbers without * were called inactive; ? = inconclusive; . = not tested or not shown; [ ] = remark or other dose. Only some compounds are listed: those with a hit (about 14% of all), similar ones and a draw of the others. Unless noted, calls follow the shape of the dose curve; as a rule, active = well fitted curve in the direction sought with a large enough effect; inconclusive = small, poorly fitted or top-dose-only effect, or another doubt; inactive = no such curve, though single readings can be large; an effect the other way counts as inactive or inconclusive. % is scaled to controls: 0 for no effect and ±100 for the full control effect.

SMILES	Pf growth 48h	FBPA Giardia inh	HCMV antiviral	Pf growth 96h	Sm TGR inh
Cc1ccc(C[n+]2ccccc2)cc1	9.3µM*	.	-2	?	6%
O=C(CN1CCN(S(=O)(=O)c2cc(C(F)(F)F)ccc2Cl)CC1)N1CCc2ccccc2C1	13µM*	.	-28	?	40µM*
COc1ccc2c(CNCc3cccs3)c(C(=O)O)n(Cc3ccccc3C)c2c1	.	.	0	.	-2%
CCOC(=O)C1CCCN(C(=O)CCc2nc3sc4c(c3c(=O)[nH]2)CCCC4)C1 (centres undefined)	?	.	17	?	0%
Cc1ccc(CSc2ncc(Cl)c(C(=O)NCc3ccccc3)n2)cc1	.	.	92	.	3%
CC(C)CC(CO)N1CCN(C(=O)c2cccc(Cl)c2)CCC1=O (centres undefined)	.	.	-11	.	.
Cc1ccc(CCNC(=O)C2CCN(Cc3nc(-c4ccccc4C)oc3C)CC2)cc1	.	.	10	.	-3%
Oc1ccc(C[C@H]2CNC(=S)N2CC2CCCN2C[C@H](Cc2ccc(O)cc2)N2C[C@H](Cc3ccc(O)cc3)N(CC3CCCCCC3)C2=S)cc1 (some centres undefined)	.	.	-67*	.	.
O=C(/C=C/c1ccc(Cl)c([N+](=O)[O-])c1)Nc1ccc(N2CCCC2)c(Cl)c1	?	0%	-68*	80%[5.75 µM]	7%
CCOc1ccc(NC(=O)N(CCCN2CCOCC2)Cc2cccnc2)cc1	.	2%	-22	-11%	0%
Cc1nn(C)cc1NC(=O)c1cc2nc(-c3ccco3)cc(C(F)(F)F)n2n1	13%	-3%	-7	17%	6%
CN(C)c1ccc(N=Nc2ccccc2C(=O)OCC(=O)N(C)C2CCCCC2)cc1	-24%	-3%	34	?	-16%
O=C(CCc1ccncc1)N1CCCC(Nc2ccc(F)c(F)c2)C1 (centres undefined)	0%	.	0	13µM*	-5%
COc1ccccc1C(CNC(=O)CCNC(=O)c1ccccc1Cl)N1CCCC1 (centres undefined)	?	.	-29	0%	-8%
CCOC(=O)[C@]12Cc3ccc(C)cc3[C@H]1N(C1CCCCC1)C(=O)c1ccccc12	.	.	-101*	.	.
Cc1cc(C)c(C#N)c(SCC(=O)c2ccc(Cl)cc2Cl)n1	13µM*	1%	-25	10µM*	7%
c1ccc(-c2csc(Nc3ncccn3)n2)cc1	302%	1%	82	?	0%
CCCOc1ccc(N2CC(C(=O)Nc3ccc(N4CCOCC4)cc3)CC2=O)cc1 (centres undefined)	-6%	5%	-2	-18%	-7%[57.1 µM]
COc1ccccc1N=Nc1ccc(O)c2ncccc12	2.9µM*	?	-73*	2%	-35%
CN(C)CCOc1cc(Cl)cc(Cl)c1	11%	-1%	?	23%	2%
O=C(Cc1c[nH]c2ccccc12)N[C@@H](Cc1c[nH]c2ccccc12)C(=O)O	45%	17%	21	18%	4%
CC(C)c1ccc(-c2c(C#N)c(N)nc(SCC(=O)N3CCCCC3)c2C#N)cc1	.	-1%	-8	?	-19%
COc1ccc(N(C(=O)c2ccc(C(C)(C)C)cc2)S(=O)(=O)c2ccc(Cl)cc2)cc1	.	.	-17	.	2%
C=C(c1ccc2cc(OC)ccc2c1)[C@H](C#N)C1CCCC1	.	.	-22	.	.
Cc1cccc(Oc2nc3ccccn3c(=O)c2/C=C(\C#N)c2nc3ccccc3s2)c1C	.	.	-7	.	0%
O=S(=O)(c1cnc[nH]1)N1CCN(C(c2ccc(F)cc2)c2ccc(F)cc2)CC1	-12%	.	?	?	-8%
CCOC(=O)c1ccc(N2C(=O)CC(N3CCC(O)(c4ccc(Br)cc4)CC3)C2=O)cc1 (centres undefined)	.	4%	-29	8%	50µM*
CC(C)(C)c1ccc(C(=O)N/N=C/c2cccc(Cl)c2)cc1	.	-11%	-38	13µM*	-3%
C#CCOCCOCCOCCNc1nc(N2CCOCC2)nc(N2CCN(C(=O)CCCCCCCCCCNC(=O)[C@@H]([C@H](C)O)n3cc(C)nn3)CC2)n1	?	.	-15	?	?
COC(=O)[C@H]1CC(=O)N[C@@H]1c1ccc(OC(C)C)c(OC)c1	.	.	-3	.	.
